Assay outcomes as filed in PubChem.
Rows were chosen to be rich in hits. Some 14% of all compounds tested hit in one or more screens of this group.
Giardia FBPA inh: qHTS Assay for Inhibitors of Fructose-1,6-bisphosphate Aldolase from Giardia Lamblia; A8B2U2; Potency, µM (titrated, usually from 59.6 µM), without a hit: at the highest dose activity, negative = inhibition, actives largely listed as inhibitors; purified Giardia FBPA; AID 2451, 2010; 0.71% of 290,000 active; note: potency is the fitted concentration of half-maximal effect; % is set by controls: 0 for no effect and ±100 for the full control effect; nearly all actives have a fitted effect of over 55% in size
Target sequence (A8B2U2 whole entry, looked up): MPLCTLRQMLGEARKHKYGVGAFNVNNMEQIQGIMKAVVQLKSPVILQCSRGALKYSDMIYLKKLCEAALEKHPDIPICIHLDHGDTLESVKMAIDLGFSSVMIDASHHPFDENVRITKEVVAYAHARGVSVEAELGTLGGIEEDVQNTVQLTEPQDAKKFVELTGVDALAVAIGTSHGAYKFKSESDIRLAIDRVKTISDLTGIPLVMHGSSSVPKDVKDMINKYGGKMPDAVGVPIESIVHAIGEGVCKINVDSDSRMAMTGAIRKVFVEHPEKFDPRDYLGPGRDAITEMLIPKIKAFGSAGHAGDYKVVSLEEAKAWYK
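40 nM FBPA preincubated 10 min at RT with compound (up to 57.5 uM final), then substrate plus GAPDH/TPI/NAD/arsenate coupling and diaphorase/resazurin added. Fluorescence read after 20 min at RT, 525/598 nm.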
Shiga toxin inh: A qHTS for Small Molecule Inhibitors of Shiga Toxin; inhibition, % at 38.7 µM; 9.2% of 290,000 active; Vero cells, Shiga toxin protein synthesis inhibition reporter; in the data active = inhibition mostly above about 28%, no sharp cut-off; inactive = mostly below about 43%; note: 0% is about no effect
NS1 inh: qHTS Assay for Inhibitors of Influenza NS1 Protein Function; Potency, µM (top dose mostly 46.1 µM), for inactives: at the highest dose activity, positive = more growth; 0.4% of 270,000 active; calls by dose curve; note: potency is the fitted concentration of half-maximal effect; actives are rising curves; nearly all actives have a fitted effect of over 50% in size
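Recovery from NS1-induced slow growth read by OD600 in budding yeast switched to galactose assay medium (pH 6.0, -URA) at 1:100 dilution. Compound 23 nl per well; the matching strain lacking NS1 serves as control.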
Cycloheximide cs: Cycloheximide Counterscreen for Small Molecule Inhibitors of Shiga Toxin; cell reporter, cycloheximide protein synthesis inhibition counterscreen; max response, %; 12% of 300,000 active; AID 2314, 2010; in the data active = max response mostly above about 13%, no sharp cut-off; inactive = mostly below about 14%; note: read at 38.3 µM for the half of the compounds with a filed dose; 0% is about no effect
LmPK inh: qHTS Assay for Inhibitors of Leishmania Mexicana Pyruvate Kinase (LmPK) | Q27686 | purified LmPK, Kinase-Glo ATP luminescence, 1 h | Potency, µM (highest dose often 57.5 µM), without a hit: at the top dose activity change, negative = inhibition, hits mostly inhibitors | 0.37% of 290,000 active; note: potency is the fitted concentration of half-maximal effect; % is set by controls: 0 for no effect and ±100 for the full control effect
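0.1 nM LmPK, 0.5 mM PEP, 0.1 mM ADP; 50 mM imidazole pH 7.2, 7 mM MgCl2, 50 mM KCl; 1 h RT. Kinase-Glo luminescence readout, normalized to no-enzyme (full inhibition) and uninhibited wells.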
The depositor's hits bear a star; [ ] = remark or other dose. Unless noted, calls come from the whole dose curve; as a rule, active = well fitted curve in the direction sought with a large enough effect; inconclusive = small, poorly fitted or top-dose-only effect, or another doubt; inactive = no such curve, though single readings can be large; an effect the other way counts as inactive or inconclusive.

Screening COc1ccc(C(=O)Cc2ccc(OC)c(OC)c2)c(OC)c1 returned Giardia FBPA inh -9.3%, Shiga toxin inh 70.8, NS1 inh -8.8%, Cycloheximide cs 12.0* and LmPK inh 11.6%.
Screening CC(=O)Nc1ccc(N/C=C/C(=O)c2ccco2)cc1 returned Giardia FBPA inh inconclusive, Shiga toxin inh 75.6*, NS1 inh -9.1%, Cycloheximide cs 59.2* and LmPK inh inconclusive.
For COC(=O)c1ccccc1S(=O)(=O)N(Cc1cc2ccc(OC)cc2[nH]c1=O)CC1CCCO1 (stereo not given) the results were Giardia FBPA inh 1.6%, Shiga toxin inh -20.7, NS1 inh inconclusive, Cycloheximide cs -4.3 and LmPK inh 0.4%.
For Oc1ccc(/C=N/NC(=S)Nc2cccnc2)c(O)c1 the results were Giardia FBPA inh -5.4%, Shiga toxin inh 51.6*, NS1 inh 4.5%, Cycloheximide cs 28.6* and LmPK inh -0.5%.
Screening COCC(=O)Nc1ccc(OCc2ccccc2)cc1 returned Giardia FBPA inh -0.1%, Shiga toxin inh 60.7*, NS1 inh 7.1%, Cycloheximide cs 37.6* and LmPK inh -24.4%.
For COc1ccccc1NS(=O)(=O)c1ccc2c(c1)NC(=O)C(C)S2 (stereo not given) the results were Shiga toxin inh 14.0, NS1 inh 12.0%, Cycloheximide cs 23.1* and LmPK inh -0.6%.
`O=c1[nH]c(CN(CCc2ccccc2)S(=O)(=O)c2ccc(Cl)cc2)nc2ccccc12` gave Giardia FBPA inh -3.4%, Shiga toxin inh active, NS1 inh 4.1%, Cycloheximide cs 20.8* and LmPK inh -2.9%.
For COc1ccc(Nc2nc(-c3cccs3)cs2)c(OC)c1 the results were Giardia FBPA inh inconclusive, Shiga toxin inh 105.8*, NS1 inh -4.9%, Cycloheximide cs 45.9* and LmPK inh -1.2%.
`N#CCCn1c(=O)c(-c2ccccc2)nc2cnc(OCc3ccccc3)nc21` gave Giardia FBPA inh -7.4%.
For C/C(=N\NC(=O)c1ccncc1)c1c(O)n(-c2ccccc2)c(=O)[nH]c1=O the results were Giardia FBPA inh 0.6%, Shiga toxin inh -12.9, NS1 inh -2.2%, Cycloheximide cs 7.8 and LmPK inh -0.2%.
`COc1cccc(NC(=O)Nc2ccccc2C(N)=O)c1` gave Giardia FBPA inh -2.4%, Shiga toxin inh 34.8, Cycloheximide cs 27.2* and LmPK inh inconclusive.
O=C(N/N=C/c1ccc(Cl)c([N+](=O)[O-])c1)c1cnccn1 was read as Giardia FBPA inh -18.5%, Shiga toxin inh 24.9, NS1 inh -6.1%, Cycloheximide cs 1.3 and LmPK inh -4.9%.
`Cc1ccc(/C=C/C(=O)Nc2ccc(Oc3ccccc3)cc2)o1` gave Giardia FBPA inh -16.8%, Shiga toxin inh 54.2, NS1 inh -8.0%, Cycloheximide cs 25.8* and LmPK inh -9.1%.
CC(C)CO[C@H](c1ccc2c(c1)OCO2)[C@H](C)Br was read as NS1 inh -0.3%.
For CCCCS(=O)(=O)N1CCc2nc(COc3ccccc3)c3c(c2C1)CO[C@@H](C)C3 the results were Giardia FBPA inh 2.2%[12.9 µM] and LmPK inh -1.8%[11.5 µM].
`CCOC(=O)c1c(NC(=O)CN2CCCc3ccccc32)sc(C)c1C` gave Giardia FBPA inh -1.1%, Shiga toxin inh 37.8, NS1 inh 3.5%, Cycloheximide cs 34.0* and LmPK inh -0.3%.
OC1C=C2CCN3Cc4cc5c(cc4C(C1O)C23)OCO5 (stereo not given) was read as Giardia FBPA inh -13.0%.
Screening Fc1ccc(-n2nnc(-c3nccs3)n2)cc1 returned Giardia FBPA inh 2.8%, Shiga toxin inh 53.5*, NS1 inh -5.2%, Cycloheximide cs 37.9* and LmPK inh 14.1µM*.
CCOC(=O)CNC(=O)C1CCCc2c1[nH]c1ccc(Cl)cc21 (stereo not given) was read as Giardia FBPA inh 1.3%, Shiga toxin inh -11.7, NS1 inh 0.4%, Cycloheximide cs -1.4 and LmPK inh -3.1%.
For CC(C)(C)C(=O)/C=C(N)/C=C/c1ccccc1 the results were Giardia FBPA inh 1.0%, Shiga toxin inh 34.9, NS1 inh -12.8%, Cycloheximide cs 28.5* and LmPK inh -1.1%.
CC(C)=CCC/C(C)=C/CO/N=C1/C[C@@H](O)[C@@H](O)[C@@H]2[C@@H]3C(=O)N(C4CCCCC4)C(=O)[C@H]3CC[C@H]12 was read as Giardia FBPA inh -1.0%[12.9 µM].
Screening O=C(C1CCCN(S(=O)(=O)c2cc(Cl)ccc2Cl)C1)N1CCCC1 (stereo not given) returned Giardia FBPA inh -5.6%, Shiga toxin inh -6.4, NS1 inh 0.0%, Cycloheximide cs -1.4 and LmPK inh -5.7%.
For CC(C)Cn1c(-c2csc3ccccc23)n[nH]c1=S the results were Giardia FBPA inh 11.2%, Shiga toxin inh 10.3, NS1 inh -2.4%, Cycloheximide cs -3.3 and LmPK inh 14.1µM*.
Screening COc1cc(/C=N/n2cnnc2)ccc1OS(=O)(=O)c1ccccc1[N+](=O)[O-] returned Giardia FBPA inh 0.6%, Shiga toxin inh 30.0, NS1 inh 8.1%, Cycloheximide cs 10.6 and LmPK inh 0.7%.
`COc1ccc(Br)cc1/C=N/n1nnnc1N` gave Giardia FBPA inh -8.5%, Shiga toxin inh -10.1, NS1 inh 12.5%, Cycloheximide cs -8.9 and LmPK inh 0.3%.
CCOc1ccccc1OCC(=O)Nc1nc2ccccc2[nH]1 was read as Giardia FBPA inh -11.1%, Shiga toxin inh 51.6*, Cycloheximide cs 22.4* and LmPK inh 0.2%.
Screening CN(Cc1cccc(Cl)c1Cl)CC(O)COc1ccccc1 (stereo not given) returned Giardia FBPA inh inconclusive, Shiga toxin inh -2.3, NS1 inh -5.0%, Cycloheximide cs -4.5 and LmPK inh 1.6%.
O=S(=O)(Nc1nc2ccccc2nc1N1CCN(c2ccccn2)CC1)c1ccc(Cl)cc1 was read as Giardia FBPA inh 15.5%, Shiga toxin inh 37.9, NS1 inh -48.5%, Cycloheximide cs 14.7* and LmPK inh -1.0%.
For Cc1ccc(NC(=O)N2CCC(c3ccccc3)C2)cc1C (stereo not given) the results were Giardia FBPA inh -11.4%, Shiga toxin inh 100.7*, Cycloheximide cs 52.6* and LmPK inh -2.6%.
`O=C(CCNc1cccc(Cl)c1)c1cccs1` gave Giardia FBPA inh 2.6%, Shiga toxin inh 56.6*, NS1 inh -51.1%, Cycloheximide cs 32.8* and LmPK inh 3.2%.
Screening COc1cc(NC(=O)CN(C)S(=O)(=O)c2ccc3c(c2)CC(C)N3C(C)=O)cc(OC)c1 (stereo not given) returned Shiga toxin inh -11.6, NS1 inh 8.9%, Cycloheximide cs -6.6 and LmPK inh -9.4%.
`O=C(COc1ccccc1)Nc1nc2ccccc2[nH]1` gave Giardia FBPA inh -8.9%, Shiga toxin inh 65.0*, NS1 inh -13.2%, Cycloheximide cs 45.5* and LmPK inh -4.2%.
`COc1ccc(C2=NN(C(=S)Nc3ccccc3)C(c3ccccc3)C2)cc1` (stereo not given) gave Giardia FBPA inh -6.2%, Shiga toxin inh 0.7, NS1 inh 28.3%, Cycloheximide cs -2.4 and LmPK inh 6.0%.
